Results on 17 compounds are retold here after PubChem BioAssay (NCI).

Among the test systems are T-47D breast; BT-549 breast; MDA-MB-435 melanoma; SW-620 colon; MCF7 breast; HCT-116 colon; KM12 colon; HCC-2998 colon.
Assay in all cases: NCI-60 one-dose screen, 48 h (100 = growth as untreated, 0 = no growth, -100 = all killed)
Common to all, as to conditions: 10 µM unless noted

SMILES strings stand for the structures. This is part of a sample that, as a whole, favours compounds with a hit. Of some 83,000 tested, about 20% had one in any assay.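 Activity criterion: percent growth below 10, measured after cells in 96-well plates were exposed to a single compound concentration for 48 hours.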 Values without a mark were called inactive. Calls of active or inactive are those of the source.

Regarding `FC(F)(F)c1ccc2c(c1)Sc1ccccc1N2`, the growth in the test on T-47D breast is 77.7%; in the test with BT-549 breast, 93.3%; in the test on MDA-MB-435 melanoma, 97.1%; in the test with SW-620 colon, 100%; with MCF7 breast it was 95.4%; in the test on HCT-116 colon it was 100%. Also, the growth in the test on KM12 colon is 95%.

`c1nc(N2CCOCC2)c2[nH]ccc2n1`: the growth in the test with T-47D breast is 112%; in the test on BT-549 breast, 101%; in the test on MDA-MB-435 melanoma, 112%; in the test with SW-620 colon, 111%; with MCF7 breast, 90.6%; in the test on HCT-116 colon it was 103%. Moreover, the growth with KM12 colon is 115%.

Regarding `Cc1c(Cn2cc(COc3ccc(Br)cc3)nn2)c(C)c(Cn2cc(COc3ccc(Br)cc3)nn2)c(C)c1Cn1cc(COc2ccc(Br)cc2)nn1`, the growth in the test on T-47D breast was 70.2%; in the test on BT-549 breast, 97.1%; in the test on MDA-MB-435 melanoma it was 98.7%; in the test with SW-620 colon, 85%; with MCF7 breast, 90%; in the test with HCT-116 colon, 92.3%. Further, the growth in the test on HCC-2998 colon was 114%; with KM12 colon it was 99.8%.

As for `COc1cc(C)cc2oc3oc(=O)c(-c4nc5ccccc5s4)cc3c(=O)c12`, the growth was 91.2% in the test on T-47D breast; 92.7% in the test on BT-549 breast; 95.3% in the test with MDA-MB-435 melanoma; 83.9% in the test on SW-620 colon; 84.7% in the test with MCF7 breast; 93.4% in the test with HCT-116 colon. The growth in the test with HCC-2998 colon is 109%; in the test on KM12 colon it was 93.1%.

For `CCN(CC)c1ccc2cc(C(Nc3ccc(Br)c(C(F)(F)F)c3)c3nnnn3C(C)(C)C)c(=O)oc2c1` (centres undefined), the growth with T-47D breast was 64.2%; in the test with BT-549 breast it was 97.3%; with MDA-MB-435 melanoma it was 99.4%; in the test on SW-620 colon it was 98.7%; with MCF7 breast it was 73.8%; in the test with HCT-116 colon, 93.5%. Further, the figures for the growth in the test on HCC-2998 colon and in the test with KM12 colon were 106% and 102%, respectively.

As to `C=C(C)[C@@H]1CC[C@]2(C(=O)OC)CC[C@]3(C)[C@H](CC[C@@H]4[C@@](C)(CCc5nn[nH]n5)[C@H](C(=C)C)CC[C@]43C)[C@@H]12`, the growth with T-47D breast was -5.51% [100 µM] (active); in the test with BT-549 breast it was -12.1% [100 µM] (active); in the test on MDA-MB-435 melanoma, -54% [100 µM] (active); in the test with SW-620 colon it was -19.6% [100 µM] (active); in the test with MCF7 breast, 5.06% [100 µM] (active); with HCT-116 colon, -21.5% [100 µM] (active). Moreover, the values for the growth with HCC-2998 colon and in the test on KM12 colon were -53.5% [100 µM] (active) and -43.7% [100 µM] (active), respectively.

Take `Cc1ncc(C(=O)Nc2ccc(CN3CCN(C)CC3)c(C(F)(F)F)c2)cc1C#Cc1c(N)ncc2ccc(C#N)cc12`: the growth with T-47D breast was 48.9%; with BT-549 breast, 51.4%; in the test on MDA-MB-435 melanoma, 7.01% (active); in the test with SW-620 colon it was 34.1%; with MCF7 breast, 29.5%; with HCT-116 colon, 14.5%. In addition, the results for the growth in the test on HCC-2998 colon and in the test with KM12 colon were 58.4% and 9.43% (active), respectively.

For the compound `C[C@H]1[C@H](C)CC[C@]2(C(=O)N3CCN(C)CC3)CC[C@]3(C)C(=CC[C@@H]4[C@@]5(C)C/C(=C/c6ccco6)C(=O)C(C)(C)[C@@H]5CC[C@]43C)[C@H]12`, the growth in the test on T-47D breast was 20.3% [100 µM]; with BT-549 breast it was 50.8% [100 µM]; in the test with MDA-MB-435 melanoma it was 42.6% [100 µM]; with SW-620 colon, 39.9% [100 µM]; in the test with MCF7 breast, 23.9% [100 µM]; in the test with HCT-116 colon it was 19% [100 µM]. The growth with KM12 colon was 35.7% [100 µM].

`NC(=O)c1c(NC(=O)COC(=O)Cc2ccccc2F)sc2c1CCC2`: the growth was 88.8% with T-47D breast; 106% with BT-549 breast; 105% with MDA-MB-435 melanoma; 97.4% in the test with SW-620 colon; 88.8% with MCF7 breast; 114% with HCT-116 colon. Besides, the figures for the growth with HCC-2998 colon and with KM12 colon were 114% and 105%, respectively.

Turning to `C[C@]12CCc3nc(Nc4ccccc4)sc3C1=CC[C@@H]1[C@@H]2CC[C@]2(C)/C(=N/NC(N)=S)CC[C@@H]12`, the growth is 9.46% (active) in the test with T-47D breast; 35.4% in the test on BT-549 breast; 30.8% in the test with MDA-MB-435 melanoma; 18.2% in the test on SW-620 colon; 24.3% with MCF7 breast; -46.2% (active) in the test with HCT-116 colon. Besides, the growth in the test on KM12 colon is 33.5%.

With `CNC(=O)c1cc(Oc2ccc3nc(NC(=O)c4ccc5ncccc5c4)sc3c2)ccn1`, the growth is 51.3% in the test with T-47D breast; 82.4% in the test with BT-549 breast; 91.6% in the test with MDA-MB-435 melanoma; 112% in the test on SW-620 colon; 88% with MCF7 breast; 103% in the test with HCT-116 colon. Besides, the growth in the test on HCC-2998 colon is 106%; in the test on KM12 colon, 101%.

Take `Cc1cc(SC#N)ncn1`: the growth with T-47D breast is 104%; in the test with BT-549 breast, 126%; with MDA-MB-435 melanoma it was 107%; in the test with SW-620 colon it was 106%; in the test with MCF7 breast, 93.3%; in the test on HCT-116 colon it was 99.5%. The growth in the test on KM12 colon was 104%.

As for `C=C(C)[C@@H]1CC[C@]2(C(=O)NCCNCCNC(=O)OC(C)(C)C)CC[C@]3(C)[C@H](CC[C@@H]4[C@@]5(C)CCC(=O)C(C)(C)[C@@H]5CC[C@]43C)[C@@H]12`, the growth was 28% [100 µM] in the test on T-47D breast; 54.2% [100 µM] in the test with BT-549 breast; 36.8% [100 µM] in the test on MDA-MB-435 melanoma; 28.8% [100 µM] with SW-620 colon; 22.2% [100 µM] in the test on MCF7 breast; 17.5% [100 µM] in the test on HCT-116 colon. Moreover, the growth in the test with HCC-2998 colon is 60.5% [100 µM]; in the test on KM12 colon, 34.3% [100 µM].

For the compound `Clc1ccc2nc(-c3ccc(-c4ccc(/C=N/NC5=NCCN5)cc4)s3)cn2c1`, the growth in the test with T-47D breast was 92.6%; in the test with BT-549 breast, 91.6%; with MDA-MB-435 melanoma, 101%; with SW-620 colon, 29.7%; with MCF7 breast, 79.4%; in the test on HCT-116 colon, 86.8%. In the test on KM12 colon, the growth is 103%.

`N#C/C(C(=O)c1ccccc1)=C1/C(=O)Nc2ccccc21`: the growth in the test on T-47D breast was 97.1%; in the test with BT-549 breast it was 48.3%; in the test with MDA-MB-435 melanoma it was 97.6%; in the test on SW-620 colon, 95.9%; with MCF7 breast, 89.1%; with HCT-116 colon, -50.4% (active). In addition, the growth with HCC-2998 colon is 112%; with KM12 colon it was 100%.

Take `Cc1ccc(S(=O)(=O)Oc2ccc([N+](=O)[O-])cc2[N+](=O)[O-])cc1`: the growth in the test on T-47D breast is 94.5%; in the test on BT-549 breast it was -8.38% (active); with MDA-MB-435 melanoma, 25.2%; with SW-620 colon it was 18.4%; in the test on MCF7 breast it was 70.7%; with HCT-116 colon it was 5.12% (active). The growth in the test on KM12 colon was 102%.

Regarding `O=C(NNc1ccc(-c2ccccc2)nn1)c1ccccc1`, the growth with T-47D breast is 98.8%; with BT-549 breast, 94.6%; in the test with MDA-MB-435 melanoma it was 101%; in the test with SW-620 colon it was 103%; with MCF7 breast it was 92%; with HCT-116 colon, 91.3%. The values for the growth with HCC-2998 colon and in the test with KM12 colon were 106% and 102%, respectively.
